Screens deposited in PubChem BioAssay by several laboratories.
A selection: hits, their analogues and other compounds. The true share with any hit is near 6.6%.
MPTP inh: blocks calcium-induced mitochondrial swelling; isolated mouse mitochondria, Ca2+ swelling absorbance, 30 min; inhibition, % at 10 µM; hit rate 1.4% among 360,000;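 active = inhibition of 50% or more, scaled per plate between neutral and stimulator controls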;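 note: 0% = DMSO wells given calcium and 100% = 1 mM EGTA wells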
Beta cell apopt: blocks beta cell apoptosis | hit rate 0.8% among 300,000 | protection from apoptosis, % (no concentration beside the values) | INS-1E cytokine-induced death, ATP luminescence, 48 h; percent of positive-control rescue, neutral wells zero;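 active = Every replicate reaches about 75%, or at least half do and their mean reaches it too, limit read from the data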;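 note: 0% = cytokine-treated negative control wells and 100% = positive control rescue; higher means more ATP so stronger rescue from cytokine killing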
GRIN3A LBD mod: modulators (binders) of human NR3A ligand-binding domain; Tm shift relative to glycine control, % at 25 µM; hit rate 2.5% among 340,000; NR3A LBD differential scanning fluorimetry, Tm shift; 0% = protein alone, 100% = glycine-bound protein;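 active = melting temperature shift of at least 10% of the positive control shift, at one fixed dose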
Mdm2 MdmX PPI: inhibitors of human Mdm2/MdmX interaction; hit rate 3% among 330,000; SaOS-2 split-luciferase Mdm2/MdmX complementation, luminescence; inhibition, % at 8 µM;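 active = inhibition of at least 50% at 8 µM in the primary screen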
Target sequence (O15151 whole entry, looked up): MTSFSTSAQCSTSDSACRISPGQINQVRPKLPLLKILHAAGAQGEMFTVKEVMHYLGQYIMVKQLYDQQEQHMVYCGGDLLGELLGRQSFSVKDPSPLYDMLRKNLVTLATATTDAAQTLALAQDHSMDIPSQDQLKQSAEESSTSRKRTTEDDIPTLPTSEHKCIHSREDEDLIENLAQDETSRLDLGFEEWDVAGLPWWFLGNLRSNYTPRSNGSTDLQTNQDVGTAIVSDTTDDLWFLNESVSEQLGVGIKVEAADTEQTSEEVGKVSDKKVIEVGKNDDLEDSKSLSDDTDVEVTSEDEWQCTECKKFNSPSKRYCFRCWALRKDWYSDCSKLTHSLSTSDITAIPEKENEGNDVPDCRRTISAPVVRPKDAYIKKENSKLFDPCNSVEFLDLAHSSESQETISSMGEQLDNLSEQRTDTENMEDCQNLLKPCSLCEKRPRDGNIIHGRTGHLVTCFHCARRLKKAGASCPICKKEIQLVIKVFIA
Target sequence (Q00987 whole entry, looked up): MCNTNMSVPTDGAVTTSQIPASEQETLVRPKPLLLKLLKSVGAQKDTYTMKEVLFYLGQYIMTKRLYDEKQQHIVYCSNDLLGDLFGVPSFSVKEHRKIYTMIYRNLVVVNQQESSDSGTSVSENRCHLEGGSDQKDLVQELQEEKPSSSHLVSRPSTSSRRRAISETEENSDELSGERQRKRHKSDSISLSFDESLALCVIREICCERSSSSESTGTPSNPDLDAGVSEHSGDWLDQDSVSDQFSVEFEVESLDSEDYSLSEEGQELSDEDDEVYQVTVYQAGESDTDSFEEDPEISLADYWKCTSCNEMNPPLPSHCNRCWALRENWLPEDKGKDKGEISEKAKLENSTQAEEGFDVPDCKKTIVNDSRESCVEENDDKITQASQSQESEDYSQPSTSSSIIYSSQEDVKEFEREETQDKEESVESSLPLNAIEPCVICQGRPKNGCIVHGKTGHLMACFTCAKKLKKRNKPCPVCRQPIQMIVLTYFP
CSC inhib: blocks cancer stem cells | cancer stem cell-like cells viability, luminescence | inhibition, % at 7.5 µM | hit rate 1.1% among 300,000 | AID 2717; in the data active = inhibition above about 75%; tested in HMLE shEcad cells
Gli-Sufu block: Gli-Sufu pathway antagonism; hit rate 0.74% among 340,000; inhibition, % at 5 µM; Sufu-KO-LIGHT fibroblasts, Gli luciferase reporter luminescence;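 active = inhibition above about 55%, limit read from the data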;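 note: 0% = DMSO-treated cells and 100% = wells with medium but no cells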
Starred values were filed as active, the others as inactive; . = not tested or not shown.

SMILES	MPTP inh	Beta cell apopt	GRIN3A LBD mod	Mdm2 MdmX PPI	CSC inhib	Gli-Sufu block
CC(C)CN1C(=O)CN(S(C)(=O)=O)CC1(C)C(=O)Nc1ccc2c(c1)OCCO2 (stereo unspecified)	-1	.	.	.	.	.
COc1ccccc1-c1cc(C(F)(F)F)n2ncc(S(=O)(=O)c3ccccc3)c2n1	2	-7	24*	33	5	11
COc1cc2c(cc1OC)-c1c(OC)c(OC)cc3ccnc(c13)C2=O	-1	112*	-15	30	61	11
O=C(Cc1ccccc1)Nc1ccc(-c2nnc(-c3ccco3)o2)cc1	0	2	-17	-4	-6	-19
N=C(N)N=Nc1c(O)[nH]c2ccc(Br)cc12	-2	3	-6	40	-12	25
CCOC(=O)C1=C(N)n2c(s/c(=C\c3ccncc3)c2=O)=C(C(=O)OCC)C1c1ccncc1 (stereo unspecified)	0	3	-2	15	.	15
CCOC(=O)COc1ccc(S(=O)(=O)Nc2ccc3c(c2)OCO3)cc1	-2	-7	14*	5	1	-7
Nc1nccnc1C(=O)OCC(=O)c1ccc[nH]1	0	-7	1	21	8	-1
COC(=O)C1CCN(C(=O)COC(=O)c2oc3ccccc3c2C)CC1	2	-6	17*	-15	-1	-9
COc1ccc(CNS(=O)(=O)c2ccc3c(c2)N(C(C)=O)CC(C)S3)cc1 (stereo unspecified)	2	14	-1	32	-17	-7
Cc1cc(C2=NNC(=NC3CC3)SC2)c(C)n1Cc1ccco1	1	43	-4	.	44	84*
N/C(=N\OC(=O)c1cccc(Br)c1)c1ccccn1	1	-1	-16	-66	-7	-52
CC(C)CN(C(=O)COC(=O)C12CC3CC(CC(O)(C3)C1)C2)c1c(N)n(Cc2ccccc2)c(=O)[nH]c1=O	-2	.	.	.	.	.
CS(=O)(=O)c1ccc(C(=O)NCC2(N3CCCCC3)CCCCC2)cc1	6	-3	0	12	6	19
Cc1cc(Nc2ncc(Cl)cc2Cl)n(-c2ccccc2)n1	3	-1	11*	10	0	-6
CCc1ccc(N=Nc2ccc(O)c3[nH]cnc23)cc1	3	4	-6	19	82*	9
Cc1nc(NCc2ccco2)c2cn[nH]c2n1	0	.	0	.	.	-4
Cc1cc2nc(NC(=O)C3(C)CCN3C(=O)C(C)C)[nH]c2cc1C (stereo unspecified)	0	.	.	.	.	.
CCOc1ccccc1N1CCN(C(=S)Nc2ccc(S(=O)(=O)Nc3ncccn3)cc2)CC1	-1	-7	10*	7	0	1
CCN(c1ccccc1)S(=O)(=O)c1ccc(Cl)c(NC(=O)COC(=O)c2ccc(O)cc2)c1	2	1	16*	15	-1	-8
CN(CCCNC(=O)CCC(=O)N1CCOc2ccccc21)Cc1ccccc1	-2	-1	-1	14	-8	5
COc1ccc(OCC(=O)Nc2cccc(-c3nc4ccccc4[nH]3)c2)cc1	0	7	20*	-48	-5	-43
CC1Cc2c([nH]c(=O)n(-c3ccccc3)c2=O)O1 (stereo unspecified)	0	.	1	.	.	6
Cc1ccc(C(=O)NCC(C)NC(=O)c2ccc(C)c(C)c2)cc1C (stereo unspecified)	3	.	3	10	.	-4
Cc1cccc(N2C(=O)C3C4CC(=O)C(c5ccccc54)C3C2=O)c1C (stereo unspecified)	1	-1	11*	29	-11	-1
SMILES	MPTP inh	Beta cell apopt	GRIN3A LBD mod	Mdm2 MdmX PPI	CSC inhib	Gli-Sufu block
CC(C)(C)OC(=O)N1CCC(c2c(C(=O)N3CCN(C(=O)c4ccco4)CC3)cnn2-c2cccc(Cl)c2)CC1	-1	0	-4	-1	-4	-7
Cc1nc(NC(=O)c2ccco2)sc1-c1csc(Nc2ccc(Cl)cc2Cl)n1	0	11	4	30	57	11
C=CCc1cccc(CNc2nc3ccccc3n2C(C)C)c1O	15	2	11*	29	29	-1
COc1ccc(/C=N/OCC(=O)N2CC3(C)CC2CC(C)(C)C3)cc1 (stereo unspecified)	0	-6	0	3	110*	3
Cc1cc(NC(=O)c2ccccc2NS(=O)(=O)c2c(C)c(C)cc(C)c2C)no1	49	9	7	38	44	9
c1ccc(CN2CCN(C3CCCSc4ccccc43)CC2)cc1 (stereo unspecified)	-1	-1	-2	4	29	13
COc1cc2nc(NC(=O)c3ccco3)sc(=O)c2cc1OC	4	0	15*	2	5	12
CCc1nc2ccccc2c(C(=O)OCC(=O)N2CC(C)OC(C)C2)c1C (stereo unspecified)	-2	1	-1	6	-12	2
CC(=O)c1ccc(-n2c(SCC(=O)c3c[nH]c4ccccc34)nc3ccccc3c2=O)cc1	5	-3	16*	2	2	-5
CC(C)c1ccc(O)c(NC(=O)c2ncn[nH]2)c1	1	-4	1	17	0	0
Cc1ccccc1CN(C)CC(=O)Nc1ccccc1-c1ccccc1	3	-2	23*	-14	60	5
O=C(NCc1ccccc1F)c1ccc(S(=O)(=O)Nc2cccc(C(F)(F)F)c2)cc1	7	2	27*	9	-21	0
CC(C)CCCCCCCCCCCCC(=O)NCC(=O)NC1C(O)C(O)C(Nc2ncnc3nc[nH]c23)OC1C(O)CO (stereo unspecified)	2	.	-5	.	.	85*
CCCOc1ccc(C2C(C(=O)c3ccco3)=C(O)C(=O)N2CCCn2ccnc2)cc1OC (stereo unspecified)	0	.	.	.	.	.
CC(/C=N/NC(=O)c1cc(-c2ccc(C)s2)[nH]n1)=C\c1ccccc1	13	20	-5	49	87*	-13
CCC(=O)Nc1cccc(C(=O)N(Cc2ccccc2)Cc2ccccc2)c1	-1	-3	-1	7	-4	2
CC1S/C(=N\N=C\c2cccc([N+](=O)[O-])c2)N(C(C)(C)C)C1=O (stereo unspecified)	3	11	0	17	81*	21
CCOC(=O)c1ccc(NC(=O)C2CC(O)CN2S(=O)(=O)c2ccc(C)cc2)cc1 (stereo unspecified)	0	0	0	5	15	2
COc1cc2nc(N(CCCN(C)C)C(=O)c3ccc(C(=O)c4ccccc4)cc3)sc2cc1OC	33	.	0	41	-16	23
C/C(Cn1nnc([N+](=O)[O-])n1)=N\NC(=O)c1ccccc1Cl	0	80*	-20	20	17	-3
CCc1ccc(C(=O)CSC2=C(C#N)C(c3ccco3)C(C(C)=O)=C(C)N2)cc1 (stereo unspecified)	.	110*	.	29	80*	.
COc1ccc2c(CC(=O)OCC(=O)c3ccccc3OC)coc2c1	0	1	-1	-5	0	4
COc1ccc(Cl)cc1S(=O)(=O)NCc1nc2nc(C)cc(C)n2n1	-1	-2	-1	-2	-10	-8
